Source: PMC7862700, “An all-to-all approach to the identification of sequence-specific readers for epigenetic DNA modifications on cytosine”

Columns and labels:
Assay in all cases: DAPPL (digital affinity profiling via proximity ligation, sequencing); 10 mM Tris-HCl pH 7.5, 50 mM NaCl, 1 mM DTT, 4% glycerol, room temperature, 30 min; GST-TFs on glutathione beads, 16-mer random dsDNA library, 0.1% formaldehyde crosslink after washing; high values mean tight binding
Details in all cases: protein: recombinant; tags: N-terminal GST; dsDNA, one strand shown
[1] = molecular target: T1, GABPA (Homo sapiens, UniProt Q06546 1-454)
T1 sequence: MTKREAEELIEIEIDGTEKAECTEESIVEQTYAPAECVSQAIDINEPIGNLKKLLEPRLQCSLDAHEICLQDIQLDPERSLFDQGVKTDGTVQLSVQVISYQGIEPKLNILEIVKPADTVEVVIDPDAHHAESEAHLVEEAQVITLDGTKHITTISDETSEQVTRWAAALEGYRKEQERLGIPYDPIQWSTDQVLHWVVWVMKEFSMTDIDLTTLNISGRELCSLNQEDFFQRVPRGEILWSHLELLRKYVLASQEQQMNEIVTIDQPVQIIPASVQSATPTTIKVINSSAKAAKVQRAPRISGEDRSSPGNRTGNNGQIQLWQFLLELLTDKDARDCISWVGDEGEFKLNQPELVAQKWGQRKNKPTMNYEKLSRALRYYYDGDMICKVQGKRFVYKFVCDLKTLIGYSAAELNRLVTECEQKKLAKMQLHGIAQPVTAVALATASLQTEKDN
In short: (§1)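 Sequencing on an Illumina NextSeq500 followed washing, crosslinking with 0.1% formaldehyde, proximity ligation (BsaI/T4 ligase, 1 h, 37 °C) and PCR amplification of pools that had been incubated for 30 min at room temperature with 200 nmole of a random double-stranded 16-mer DNA library in Tris/NaCl/DTT/glycerol buffer. Each pool held DNA-barcoded human transcription factors, expressed in yeast as GST fusions and captured on glutathione beads, plus a tag-only sample. Binding signal is a hexamer's read frequency for a factor divided by its frequency in the tag-only sample.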

[2] = molecular target: ELF1 (Homo sapiens, UniProt P32519 1-619)
ELF1, sequence (P32519 whole entry): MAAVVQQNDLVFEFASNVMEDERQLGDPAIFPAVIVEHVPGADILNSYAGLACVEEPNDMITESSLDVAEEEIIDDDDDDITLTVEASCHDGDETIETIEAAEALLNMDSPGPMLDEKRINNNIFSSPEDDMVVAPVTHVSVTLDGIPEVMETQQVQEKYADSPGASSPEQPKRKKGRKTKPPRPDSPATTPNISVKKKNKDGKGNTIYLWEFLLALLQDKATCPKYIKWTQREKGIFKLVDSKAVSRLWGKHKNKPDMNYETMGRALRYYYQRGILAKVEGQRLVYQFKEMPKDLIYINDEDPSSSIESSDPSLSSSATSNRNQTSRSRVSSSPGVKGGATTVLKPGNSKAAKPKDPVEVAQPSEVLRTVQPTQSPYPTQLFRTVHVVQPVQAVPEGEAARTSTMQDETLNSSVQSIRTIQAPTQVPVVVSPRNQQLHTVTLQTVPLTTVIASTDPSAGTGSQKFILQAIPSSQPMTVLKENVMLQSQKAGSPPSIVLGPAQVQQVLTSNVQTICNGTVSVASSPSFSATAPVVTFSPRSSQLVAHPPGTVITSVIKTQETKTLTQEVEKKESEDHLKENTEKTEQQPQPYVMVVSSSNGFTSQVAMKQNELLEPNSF
In short: as §1

[3] = molecular target: SPIB (Homo sapiens, UniProt Q01892 1-262)
SPIB, sequence (Q01892 whole entry): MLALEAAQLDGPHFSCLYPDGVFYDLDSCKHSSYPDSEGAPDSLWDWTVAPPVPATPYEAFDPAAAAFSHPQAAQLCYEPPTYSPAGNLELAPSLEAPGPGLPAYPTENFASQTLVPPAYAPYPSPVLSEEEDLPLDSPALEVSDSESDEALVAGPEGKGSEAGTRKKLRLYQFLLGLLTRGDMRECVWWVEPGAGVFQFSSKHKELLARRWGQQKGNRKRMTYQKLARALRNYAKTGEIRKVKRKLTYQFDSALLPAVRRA
In short: as §1

[4] = molecular target: T2, FEV (Homo sapiens, UniProt Q99581 1-238)
T2 sequence: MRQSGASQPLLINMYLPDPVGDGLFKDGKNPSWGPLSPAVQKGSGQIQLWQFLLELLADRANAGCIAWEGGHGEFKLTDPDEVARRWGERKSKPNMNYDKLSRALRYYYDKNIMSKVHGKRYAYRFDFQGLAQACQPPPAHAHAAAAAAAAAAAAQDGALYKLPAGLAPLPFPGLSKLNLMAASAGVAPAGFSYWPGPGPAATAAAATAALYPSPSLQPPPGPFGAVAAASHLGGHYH
In short: as §1

[5] = molecular target: ETV5 (Homo sapiens, UniProt P41161 1-510)
ETV5, sequence (P41161 whole entry): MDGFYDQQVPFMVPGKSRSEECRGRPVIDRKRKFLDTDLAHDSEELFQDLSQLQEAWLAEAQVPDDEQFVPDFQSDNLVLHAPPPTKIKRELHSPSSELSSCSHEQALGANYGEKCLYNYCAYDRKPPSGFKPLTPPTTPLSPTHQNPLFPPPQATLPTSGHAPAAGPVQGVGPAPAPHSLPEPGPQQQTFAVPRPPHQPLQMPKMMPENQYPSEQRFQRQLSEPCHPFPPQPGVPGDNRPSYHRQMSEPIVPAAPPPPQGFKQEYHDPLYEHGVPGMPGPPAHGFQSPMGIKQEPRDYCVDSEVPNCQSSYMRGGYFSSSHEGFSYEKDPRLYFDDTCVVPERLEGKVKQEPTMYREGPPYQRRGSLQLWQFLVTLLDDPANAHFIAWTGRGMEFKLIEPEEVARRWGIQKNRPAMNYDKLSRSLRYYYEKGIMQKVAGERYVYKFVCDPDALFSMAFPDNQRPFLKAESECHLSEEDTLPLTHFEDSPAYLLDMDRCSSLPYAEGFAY
In short: as §1

[6] = molecular target: ELF4 (Homo sapiens, UniProt Q99607 1-663)
ELF4, sequence (Q99607 whole entry): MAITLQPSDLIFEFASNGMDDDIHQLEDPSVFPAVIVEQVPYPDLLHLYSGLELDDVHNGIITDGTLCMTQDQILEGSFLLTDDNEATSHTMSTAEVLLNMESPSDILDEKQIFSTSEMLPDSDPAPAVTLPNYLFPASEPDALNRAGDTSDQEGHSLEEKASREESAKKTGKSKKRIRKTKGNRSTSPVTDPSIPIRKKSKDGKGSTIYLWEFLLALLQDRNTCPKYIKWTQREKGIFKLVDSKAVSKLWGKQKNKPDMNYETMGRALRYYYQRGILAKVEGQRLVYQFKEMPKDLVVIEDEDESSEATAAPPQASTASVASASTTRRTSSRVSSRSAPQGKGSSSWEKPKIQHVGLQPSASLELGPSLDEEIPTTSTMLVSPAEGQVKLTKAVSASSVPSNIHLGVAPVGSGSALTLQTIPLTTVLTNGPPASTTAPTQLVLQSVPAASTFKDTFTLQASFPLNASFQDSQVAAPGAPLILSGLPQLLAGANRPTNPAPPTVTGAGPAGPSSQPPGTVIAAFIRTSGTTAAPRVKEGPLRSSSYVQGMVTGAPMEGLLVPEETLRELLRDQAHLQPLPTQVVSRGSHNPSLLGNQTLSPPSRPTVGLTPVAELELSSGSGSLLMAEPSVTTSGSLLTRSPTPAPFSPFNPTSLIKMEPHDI
In short: as §1

[7] = molecular target: T3, ELK4 (Homo sapiens, UniProt P28324-2 1-405)
T3 sequence: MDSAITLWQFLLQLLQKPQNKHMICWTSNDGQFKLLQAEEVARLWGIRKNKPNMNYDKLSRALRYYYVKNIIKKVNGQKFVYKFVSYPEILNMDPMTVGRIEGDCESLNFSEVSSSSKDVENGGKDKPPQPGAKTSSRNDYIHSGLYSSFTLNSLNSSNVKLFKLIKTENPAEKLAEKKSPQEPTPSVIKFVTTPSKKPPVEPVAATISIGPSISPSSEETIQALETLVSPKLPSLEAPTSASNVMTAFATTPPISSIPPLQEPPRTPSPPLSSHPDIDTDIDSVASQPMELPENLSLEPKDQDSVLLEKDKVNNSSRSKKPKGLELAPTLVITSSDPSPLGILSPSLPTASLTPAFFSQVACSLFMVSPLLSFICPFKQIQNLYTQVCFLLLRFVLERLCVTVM
In short: as §1

[8] = molecular target: T4, ETV2 (Homo sapiens, UniProt O00321 1-342)
T4 sequence: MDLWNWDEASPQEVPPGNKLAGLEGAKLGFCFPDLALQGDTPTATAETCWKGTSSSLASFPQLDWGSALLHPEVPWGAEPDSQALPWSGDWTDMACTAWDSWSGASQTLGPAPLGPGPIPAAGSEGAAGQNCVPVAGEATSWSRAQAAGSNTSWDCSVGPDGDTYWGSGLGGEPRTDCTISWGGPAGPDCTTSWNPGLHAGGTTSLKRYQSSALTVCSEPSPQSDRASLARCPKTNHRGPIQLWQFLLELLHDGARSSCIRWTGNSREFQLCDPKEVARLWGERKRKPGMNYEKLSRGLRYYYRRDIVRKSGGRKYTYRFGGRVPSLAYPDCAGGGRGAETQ
In short: as §1

[9] = molecular target: T5, ELF3 (Homo sapiens, UniProt P78545 1-371)
T5 sequence: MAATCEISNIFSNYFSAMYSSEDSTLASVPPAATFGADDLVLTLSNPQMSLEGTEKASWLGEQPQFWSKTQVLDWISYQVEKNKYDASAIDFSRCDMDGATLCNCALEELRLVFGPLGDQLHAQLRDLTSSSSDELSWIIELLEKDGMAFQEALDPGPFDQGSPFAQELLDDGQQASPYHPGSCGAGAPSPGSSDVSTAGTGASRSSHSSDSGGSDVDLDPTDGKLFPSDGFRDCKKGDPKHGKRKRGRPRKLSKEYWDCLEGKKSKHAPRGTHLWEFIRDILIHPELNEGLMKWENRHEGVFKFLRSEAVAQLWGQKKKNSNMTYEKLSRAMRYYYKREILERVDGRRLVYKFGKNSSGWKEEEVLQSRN
In short: as §1

[10] = molecular target: ETV1 (Homo sapiens, UniProt P50549 1-477)
ETV1, sequence (P50549 whole entry): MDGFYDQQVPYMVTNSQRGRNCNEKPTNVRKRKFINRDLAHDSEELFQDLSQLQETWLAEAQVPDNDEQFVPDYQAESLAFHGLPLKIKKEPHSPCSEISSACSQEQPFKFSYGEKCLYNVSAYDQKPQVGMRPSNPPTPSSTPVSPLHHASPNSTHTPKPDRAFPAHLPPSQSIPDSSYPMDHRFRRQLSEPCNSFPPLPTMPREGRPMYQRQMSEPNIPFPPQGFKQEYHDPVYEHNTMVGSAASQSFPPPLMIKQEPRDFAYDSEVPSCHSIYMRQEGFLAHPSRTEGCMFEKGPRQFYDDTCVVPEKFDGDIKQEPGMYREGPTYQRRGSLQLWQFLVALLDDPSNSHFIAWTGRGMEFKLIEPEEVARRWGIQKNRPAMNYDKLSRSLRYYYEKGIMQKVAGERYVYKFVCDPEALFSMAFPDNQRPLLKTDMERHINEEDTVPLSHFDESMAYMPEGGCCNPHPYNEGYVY
In short: as §1

[11] = molecular target: T6, ETV3L (Homo sapiens, UniProt Q6ZN32 1-361)
T6 sequence: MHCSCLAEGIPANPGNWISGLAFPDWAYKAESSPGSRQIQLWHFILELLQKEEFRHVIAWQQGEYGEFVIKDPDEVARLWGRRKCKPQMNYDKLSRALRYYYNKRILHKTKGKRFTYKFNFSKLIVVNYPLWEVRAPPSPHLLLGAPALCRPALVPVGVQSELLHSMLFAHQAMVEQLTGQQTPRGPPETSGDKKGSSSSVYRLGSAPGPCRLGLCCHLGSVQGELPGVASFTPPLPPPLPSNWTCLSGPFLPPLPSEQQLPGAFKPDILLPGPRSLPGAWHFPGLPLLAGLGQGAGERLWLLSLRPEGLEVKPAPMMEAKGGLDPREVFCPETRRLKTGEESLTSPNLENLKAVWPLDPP
In short: as §1

[12] = molecular target: T7, ETS2 (Homo sapiens, UniProt P15036 1-469)
T7 sequence: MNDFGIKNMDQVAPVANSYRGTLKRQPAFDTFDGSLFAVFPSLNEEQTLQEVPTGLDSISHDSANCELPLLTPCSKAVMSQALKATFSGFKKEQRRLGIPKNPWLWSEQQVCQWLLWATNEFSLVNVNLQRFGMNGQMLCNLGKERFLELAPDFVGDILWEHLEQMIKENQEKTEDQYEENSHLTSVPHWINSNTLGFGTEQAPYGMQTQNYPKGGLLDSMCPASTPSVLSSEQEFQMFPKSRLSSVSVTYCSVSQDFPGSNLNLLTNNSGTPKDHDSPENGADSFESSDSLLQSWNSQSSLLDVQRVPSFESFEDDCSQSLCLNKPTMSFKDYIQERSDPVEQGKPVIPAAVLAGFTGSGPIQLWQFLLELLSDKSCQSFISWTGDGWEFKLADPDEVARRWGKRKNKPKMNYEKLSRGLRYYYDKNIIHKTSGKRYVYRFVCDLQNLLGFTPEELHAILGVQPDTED
In short: as §1

[13] = molecular target: T8, ETV7 (Homo sapiens, UniProt Q9Y603 1-341)
T8 sequence: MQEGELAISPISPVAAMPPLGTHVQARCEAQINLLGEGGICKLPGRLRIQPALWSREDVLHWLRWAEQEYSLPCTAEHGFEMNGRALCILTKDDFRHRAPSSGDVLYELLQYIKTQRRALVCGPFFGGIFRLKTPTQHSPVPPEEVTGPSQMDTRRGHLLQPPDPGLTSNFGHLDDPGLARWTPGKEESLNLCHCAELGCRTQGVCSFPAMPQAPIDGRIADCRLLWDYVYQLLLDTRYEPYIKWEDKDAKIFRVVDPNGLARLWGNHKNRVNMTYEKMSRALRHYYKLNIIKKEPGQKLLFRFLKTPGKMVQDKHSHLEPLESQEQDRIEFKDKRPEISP
In short: as §1

[14] = molecular target: T9, ETV3 (Homo sapiens, UniProt P41162-2 1-143)
T9 sequence: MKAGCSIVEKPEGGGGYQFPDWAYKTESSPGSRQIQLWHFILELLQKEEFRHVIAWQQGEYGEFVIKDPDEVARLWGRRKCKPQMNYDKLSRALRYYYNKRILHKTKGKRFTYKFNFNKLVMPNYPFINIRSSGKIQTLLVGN
In short: as §1

[15] = molecular target: ETV6 (Homo sapiens, UniProt P41212 1-452)
ETV6, sequence (P41212 whole entry): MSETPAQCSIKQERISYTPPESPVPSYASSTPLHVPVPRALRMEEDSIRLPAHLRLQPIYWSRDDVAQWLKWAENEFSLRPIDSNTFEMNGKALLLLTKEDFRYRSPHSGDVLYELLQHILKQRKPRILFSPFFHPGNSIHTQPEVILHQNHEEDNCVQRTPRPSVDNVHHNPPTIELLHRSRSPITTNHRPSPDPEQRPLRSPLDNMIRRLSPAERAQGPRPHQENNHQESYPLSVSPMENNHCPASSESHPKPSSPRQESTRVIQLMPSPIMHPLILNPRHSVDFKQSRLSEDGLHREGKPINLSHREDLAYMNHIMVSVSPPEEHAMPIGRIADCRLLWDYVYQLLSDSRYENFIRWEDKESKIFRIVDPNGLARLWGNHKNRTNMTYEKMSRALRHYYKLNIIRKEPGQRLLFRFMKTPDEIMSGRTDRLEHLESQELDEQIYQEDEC
In short: as §1

CGCGTT
binding signal [1]: 1.01 fold enrichment (6-mer frequency, TF over GST control) | binding signal [2]: 1.12 fold enrichment (6-mer frequency, TF over GST control) | binding signal [3]: 1.05 fold enrichment (6-mer frequency, TF over GST control) | binding signal [4]: 1.09 fold enrichment (6-mer frequency, TF over GST control) | binding signal [5]: 1.02 fold enrichment (6-mer frequency, TF over GST control) | binding signal [6]: 1.1 fold enrichment (6-mer frequency, TF over GST control) | binding signal [7]: 1.09 fold enrichment (6-mer frequency, TF over GST control) | binding signal [8]: 1.16 fold enrichment (6-mer frequency, TF over GST control) | binding signal [9]: 1.05 fold enrichment (6-mer frequency, TF over GST control) | binding signal [10]: 1.06 fold enrichment (6-mer frequency, TF over GST control) | binding signal [11]: 1.15 fold enrichment (6-mer frequency, TF over GST control) | binding signal [12]: 1.13 fold enrichment (6-mer frequency, TF over GST control) | binding signal [13]: 1.02 fold enrichment (6-mer frequency, TF over GST control) | binding signal [14]: 1.03 fold enrichment (6-mer frequency, TF over GST control) | binding signal [15]: 1.06 fold enrichment (6-mer frequency, TF over GST control)
